Some test systems named below: NCI-H23 lung; NCI-H226 lung; HOP-62 NSCLC; NCI-H460 lung; HOP-92 NSCLC; NCI-H522 lung; A549/ATCC NSCLC; 786-0 renal; COLO 205 colon.
Holding throughout (experiment): NCI-60 one-dose screen, 48 h (100 = growth as untreated, 0 = no growth, -100 = all killed)
Common to all, as to conditions: 10 µM

Each structure is given as a SMILES string. This is part of a sample that, as a whole, favours compounds with a hit. Of some 83,000 tested, about 20% had one in any assay.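 Single-dose data. Exposure time 48 hours. Values below 10 considered active.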 Unmarked numbers belong to inactive results. Calls of active or inactive are those of the source.

Regarding `COc1cc(OC)c2c(=O)c(O)c(-c3ccccc3)oc2c1`, the growth in the experiment with NCI-H23 lung is 79.8%; with NCI-H226 lung it was 69.3%; with HOP-62 NSCLC, 67.7%; in the experiment with NCI-H460 lung, 53.5%; in the experiment on HOP-92 NSCLC it was 52%; with NCI-H522 lung, 72.5%. For the same molecule, the growth with A549/ATCC NSCLC was 77.3%; with 786-0 renal, 70.8%; in the experiment on COLO 205 colon, 104%.

For `COc1ccc(C2CC(c3cccs3)=NN2c2ccc(S(N)(=O)=O)cc2)cc1` (stereo unspecified), the growth in the experiment with NCI-H23 lung is 104%; with NCI-H226 lung, 90.7%; in the experiment with HOP-62 NSCLC, 97.8%; in the experiment with NCI-H460 lung, 84.2%; with HOP-92 NSCLC, 63.1%; with NCI-H522 lung, 69.6%. Further, the growth in the experiment on A549/ATCC NSCLC is 75.8%; in the experiment on 786-0 renal, 96.5%; with COLO 205 colon it was -89.6% (active).

For the molecule `CC(CN(C)C)Oc1ccc(OC(C)CN(C)C)c2c1C(=O)c1ccccc1C2=O` (stereo unspecified), the growth with NCI-H23 lung is 41.6%; with NCI-H226 lung it was 44.5%; with HOP-62 NSCLC, 49.3%; in the experiment on NCI-H460 lung, 17.2%; with HOP-92 NSCLC, 49.1%; with NCI-H522 lung, 41.1%. Also, the growth with A549/ATCC NSCLC was 22.5%; with 786-0 renal, 51%; with COLO 205 colon it was 3.02% (active).

Take `CCOC(=O)C1C(C(=O)OCC)C2C(=O)C3C(C(=O)OCC)C(C(=O)OCC)C3C(=O)C12` (stereo unspecified): the growth was 98.9% with NCI-H23 lung; 100% with NCI-H226 lung; 96.2% in the experiment with HOP-62 NSCLC; 103% with NCI-H460 lung; 104% in the experiment on HOP-92 NSCLC; 104% in the experiment on NCI-H522 lung. For the same molecule, the results for the growth in the experiment on A549/ATCC NSCLC, in the experiment with 786-0 renal and with COLO 205 colon were 100%, 103% and 120%, respectively.

Consider `CN(C)CCOc1cccc(-c2nc3sccn3c2-c2ccnc(S(C)(=O)=O)n2)c1`, for which the growth in the experiment with NCI-H23 lung was 100%; in the experiment on NCI-H226 lung it was 92.3%; with HOP-62 NSCLC it was 79%; in the experiment on NCI-H460 lung it was 94.9%; in the experiment on HOP-92 NSCLC, 53.7%; in the experiment on NCI-H522 lung it was 103%. In addition, the growth with A549/ATCC NSCLC was 97.9%; in the experiment with 786-0 renal, 95.9%; in the experiment with COLO 205 colon it was 106%.

For the molecule `O=[N+]([O-])c1cc(Cl)cc(Cl)c1O`, the growth is 97.7% with NCI-H23 lung; 101% in the experiment on NCI-H226 lung; 91.5% in the experiment with HOP-62 NSCLC; 105% in the experiment with NCI-H460 lung; 105% with HOP-92 NSCLC; 82.3% in the experiment with NCI-H522 lung. Moreover, the growth with A549/ATCC NSCLC is 97.4%; with 786-0 renal, 99.9%; in the experiment on COLO 205 colon it was 108%.

In the case of `c1ccc2c(c1)Cc1ccccc1N2CCN1CCCCC1`, the growth with NCI-H23 lung is 90%; in the experiment with NCI-H226 lung, 103%; in the experiment on HOP-62 NSCLC, 84.1%; with NCI-H460 lung, 107%; in the experiment with HOP-92 NSCLC it was 85.8%; in the experiment with NCI-H522 lung it was 75.2%. Moreover, the figures for the growth in the experiment with A549/ATCC NSCLC, with 786-0 renal and in the experiment with COLO 205 colon were 89.9%, 95.3% and 82.2%, respectively.

For `CCN(CC)CCCC(C)N=C(C1=C(C(=NC(C)CCCN(CC)CC)c2cccc(OC)c2)C(=O)NC1=O)c1cccc(OC)c1` (stereo unspecified), the growth is -18.4% (active) in the experiment on NCI-H23 lung; -43.4% (active) in the experiment with NCI-H226 lung; -57.5% (active) with HOP-62 NSCLC; -47.1% (active) with NCI-H460 lung; -66.1% (active) in the experiment with HOP-92 NSCLC; -64.5% (active) in the experiment with NCI-H522 lung. Also, the growth with A549/ATCC NSCLC is -81.7% (active); in the experiment on 786-0 renal, -8.78% (active); in the experiment with COLO 205 colon, -89.9% (active).

Consider `O=C(O)Cc1ccc(O)c(O)c1`, for which the growth is 103% in the experiment on NCI-H23 lung; 98.2% with NCI-H226 lung; 99.3% in the experiment with HOP-62 NSCLC; 100% in the experiment with NCI-H460 lung; 109% in the experiment on HOP-92 NSCLC; 106% in the experiment with NCI-H522 lung. Moreover, the figures for the growth in the experiment on A549/ATCC NSCLC, in the experiment with 786-0 renal and in the experiment on COLO 205 colon were 102%, 105% and 103%, respectively.

In the case of `COc1ccc(-c2cc(-c3ccccc3)nc(SCCCCCCC(=O)NO)n2)cc1`, the growth in the experiment on NCI-H23 lung was 50.9%; with NCI-H226 lung, 72.3%; with HOP-62 NSCLC it was 57.2%; in the experiment with NCI-H460 lung, 36%; in the experiment with HOP-92 NSCLC, 49.3%; in the experiment on NCI-H522 lung, 18.8%. For the same molecule, the growth is 50.1% in the experiment on A549/ATCC NSCLC, 79.8% with 786-0 renal and 44.8% with COLO 205 colon.

Take `O=C1c2ccccc2C(=O)N1CCCCNc1ccccc1`: the growth with NCI-H23 lung is 104%; in the experiment on NCI-H226 lung it was 91.7%; in the experiment on HOP-62 NSCLC, 122%; in the experiment on NCI-H460 lung it was 89.3%; with HOP-92 NSCLC it was 106%; with NCI-H522 lung, 101%. Also, the growth in the experiment on A549/ATCC NSCLC is 78.2%; in the experiment on 786-0 renal, 63.7%; with COLO 205 colon, 114%.

`COc1cc(-c2nn(-c3cccc(NC(=O)NCCNC(=O)c4cccc(C(F)(F)F)c4)c3)cc2-c2ccncc2)ccc1Cl`: the growth in the experiment on NCI-H23 lung was 57%; in the experiment on NCI-H226 lung it was 70.8%; in the experiment on HOP-62 NSCLC, 59.6%; in the experiment on NCI-H460 lung, 18.7%; with HOP-92 NSCLC it was 42.5%; in the experiment on NCI-H522 lung it was 24.4%. For the same molecule, the growth with A549/ATCC NSCLC was 31.3%; in the experiment with 786-0 renal it was 17.4%; with COLO 205 colon it was 39.7%.

Regarding `COc1cc(NC(=O)Nc2cnc(Nc3ccc(N4CCOCC4)cc3)nc2Oc2cccc(OC)c2)cc(OC)c1`, the growth in the experiment with NCI-H23 lung is 61.3%; in the experiment on NCI-H226 lung, 7.06% (active); with HOP-62 NSCLC, 32.1%; with NCI-H460 lung, 23.9%; with HOP-92 NSCLC, 4.67% (active); in the experiment with NCI-H522 lung, 27.5%. Besides, the growth in the experiment on A549/ATCC NSCLC is 23.4%; in the experiment with 786-0 renal, -25.6% (active); with COLO 205 colon it was 46.2%.

On to `N#CCc1csc(Cc2ccccc2)n1`, for which the growth with NCI-H23 lung is 97.2%; with NCI-H226 lung, 101%; in the experiment with HOP-62 NSCLC, 104%; in the experiment on NCI-H460 lung, 102%; with HOP-92 NSCLC it was 117%; with NCI-H522 lung, 88.9%. The results for the growth in the experiment on A549/ATCC NSCLC, in the experiment with 786-0 renal and with COLO 205 colon were 95.1%, 108% and 117%, respectively.

The values above are taken from PubChem BioAssay (NCI).
